# Where “and” joins values, the source holds several entries; their conditions need not be identical. Equal values may be shown once. Calls of active or inactive are those of the source.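 The calls were made as follows, unless noted: active = normalized viability below 100% at a tested concentration; inactive = the rest.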
# How the values were obtained:
# [1] = viability loss with induced miR-34 in A549 – imaging, A549 dox-inducible miR-34, nuclei and caspase counts, primary screen (AID 1347080;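 active = compounds whose cell count with miR-34 switched on is under 0.7 times the count with it off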); settings: A549 miR-34 inducible, Hoechst nuclei count, 48 h
# [2] = MELAS cybrid and Rieske KO viability enhancers – cell-based, MELAS cybrids, Rieske KO mouse fibroblasts, CellTiter-Glo, primary screen (AID 1508586;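 active = mean z-score across replicates of 1.96 or higher in either the MELAS or the Rieske mutant cell line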;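 also: z relative to plate mean and SD of compound and empty wells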); settings: low glucose
# [3] = drug combination growth inhibition, ovarian cancer – cell-based, oncology-focused library, rucaparib conditional, profiling panel (AID 1508598); settings: patient-derived ovarian cancer cells, CellTiter-Glo viability, 144 h, stronger effect = lower value
# [4] = growth inhibition, single agent or in combination, cell-based, chromothripsis tumors, cisplatin or BGB combos (AID 1671449; in the data active = inhibition above about 80%;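 also: cells exposed for 96 hours; 0% = vehicle DMSO and 100% = killing by high DMSO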); settings: LFS_MB_P medulloblastoma cells
# [5] = growth inhibition, single agent and combos, cell-based, chromothripsis tumors, cisplatin or BGB combos (AID 1671450; in the data active = inhibition above about 80%;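 also: cells exposed to compound for four days; 0% = vehicle DMSO and 100% = cell killing by high DMSO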); settings: HDN33 neuroblastoma cells, stronger effect = higher value
# [6] = growth inhibition, single agents and combos, ICB984, cell-based, cisplatin or BGB combos, synergistic combos for chromothripsis tumors (AID 1671451; call rule not given here;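 also: cells exposed for 96 hours before readout; 0% = vehicle DMSO and 100% = killing by high DMSO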); settings: ICB984 medulloblastoma cells, drug combinations, stronger effect = higher value
# [7] = growth inhibition, single agents and combos, LFS_MB_1R, cell-based, cisplatin or BGB combos, synergistic combos for chromothripsis tumors (AID 1671452; in the data active = inhibition above about 80%;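 also: cells exposed for 96 hours before readout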); settings: LFS_MB_1R medulloblastoma cells, stronger effect = higher value
# [8] = growth inhibition, single agents and combos, HTB85, cell-based, BGB or cisplatin IC20 combos, synergistic combos for chromothripsis tumors (AID 1671453; in the data active = inhibition above about 80%;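 also: cells exposed for 96 hours before readout; 0% = vehicle DMSO and 100% = high DMSO killing control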); settings: HTB85 osteosarcoma cells, drug combinations, stronger effect = higher value
# [9] = growth inhibition, single agents and combos, CRL2098, cell-based, BGB or cisplatin IC20 combos, synergistic combos for chromothripsis tumors (AID 1671454; in the data active = inhibition above about 80%;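 also: cells exposed for 96 h before readout; 0% = vehicle DMSO and 100% = killing by high DMSO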); settings: CRL2098 osteosarcoma cells, drug combinations, stronger effect = higher value
# [10] = growth inhibition, single agents and combos, HD-MB03, cell-based, BGB or cisplatin IC20 combos, synergistic combos for chromothripsis tumors (AID 1671455; in the data active = inhibition above about 83%;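 also: 0% = vehicle DMSO and 100% = high DMSO as cytotoxic control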); settings: HD-MB03 medulloblastoma cells, stronger effect = higher value
# [11] = growth inhibition, single agents and combos, UWB1.289, cell-based, BGB or cisplatin combos, synergistic combos for chromothripsis tumors (AID 1671456; in the data active = inhibition above about 80%;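 also: cells exposed to compound for four days; 0% = vehicle DMSO and 100% = killing by high DMSO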); settings: UWB1.289 ovarian carcinoma cells, stronger effect = higher value
# [12] = growth inhibition, single agents and combos, LFS_MB_2R, cell-based, cisplatin combos, synergistic combos for chromothripsis tumors (AID 1671457; in the data active = inhibition above about 80%;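 also: cells exposed to compound for four days before readout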); settings: LFS_MB_2R medulloblastoma cells, stronger effect = higher value
# [13] = growth inhibition, MDA-MB-436, cell-based, BGB or cisplatin combos, synergistic combos for chromothripsis tumors (AID 1671458; call rule not given here;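 also: cells exposed for 96 hours; 0% = vehicle DMSO and 100% = killing by high DMSO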); settings: MDA-MB-436 breast carcinoma growth inhibition, drug combinations, stronger effect = higher value
# [14] = UWB1.289_BRCA1 ovarian cancer growth, cell-based, BGB or cisplatin combinations (AID 1671459; in the data active = inhibition above about 80%); settings: UWB1.289 BRCA1 ovarian carcinoma, drug combinations, stronger effect = higher value
# [15] = BT084 cell growth, single and combined drugs, ICGC_MB145, cisplatin and BGB IC40 combos (AID 1671461; in the data active = inhibition above about 80%;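 also: cells exposed to drugs for 96 hours; 0% = vehicle DMSO and 100% = high DMSO full killing control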); settings: BT084 medulloblastoma cells, drug combinations, stronger effect = higher value
# [16] = RCMB18 cell growth, single agent and combined, cisplatin and BGB IC40 combos (AID 1671462; in the data active = inhibition above about 80%;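 also: cells exposed to compound for four days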); settings: RCMB18 medulloblastoma cells, stronger effect = higher value
# [17] = CRL1545 cell growth, single agent and combined, cisplatin and BGB IC20 combos (AID 1671464; in the data active = inhibition above about 80%;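 also: cells exposed to compound for 96 hours before readout; 0% = vehicle DMSO and 100% = high DMSO killing control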); settings: CRL1545 osteosarcoma cells, stronger effect = higher value
# [18] = measured here: combination with BGB IC40, at 0.05 µM
# [19] = measured here: with BGB IC20 combination, at 0.5 µM
# [20] = measured here: with cisplatin IC20 combination, at 0.5 µM
# [21] = measured here: combination with cisplatin, at 0.5 µM
# [22] = measured here: combination with cisplatin, at 5 µM
structure (smiles),measurement,setting,value
C[C@@]1(c2nc3c(C(N)=O)cccc3[nH]2)CCCN1,fold change,"[1]; stronger effect = lower value, cell number ratio, induced over uninduced",0.941 (inactive)
same,fold change,[1]; measured here: relative caspase fold change +Dox/-Dox,1.01
same,cell count,"[1]; measured here: total cells with miR-34 induction, stronger effect = lower value",6840
same,cell count,[1]; measured here: total cells without miR-34 induction,7270
same,z-score,"[2]; MELAS cybrid survival, CellTiter-Glo 48 h, stronger effect = higher value",-0.268 (inactive)
same,z-score,"[2]; Rieske KO mouse fibroblast survival, CellTiter-Glo 72 h",0.497
same,viability,"[3]; at 0.000305 µM, OCI-C5x cells, with rucaparib 10 µM, 100% = cells with rucaparib alone",125% (inactive)
same,viability,"[3]; at 0.000305 µM, OCI-C5x cells, without rucaparib",110% (inactive)
same,viability,"[3]; at 0.000305 µM, OCI-P5x cells, with rucaparib 20 µM, 100% = cells with rucaparib alone",108% (inactive)
same,viability,"[3]; at 0.000305 µM, OCI-P5x cells, without rucaparib",83.4% (active)
same,viability,"[3]; at 0.00122 µM, OCI-C5x cells, with rucaparib 10 µM, 100% = cells with rucaparib alone",114% (inactive)
same,viability,"[3]; at 0.00122 µM, OCI-C5x cells, without rucaparib",114% (inactive)
same,viability,"[3]; at 0.00122 µM, OCI-P5x cells, with rucaparib 20 µM, 100% = cells with rucaparib alone",97.2% (active)
same,viability,"[3]; at 0.00122 µM, OCI-P5x cells, without rucaparib",101% (inactive)
same,viability,"[3]; at 0.00488 µM, OCI-C5x cells, with rucaparib 10 µM, 100% = cells with rucaparib alone",122% (inactive)
same,viability,"[3]; at 0.00488 µM, OCI-C5x cells, without rucaparib",109% (inactive)
same,viability,"[3]; at 0.00488 µM, OCI-P5x cells, with rucaparib 20 µM, 100% = cells with rucaparib alone",106% (inactive)
same,viability,"[3]; at 0.00488 µM, OCI-P5x cells, without rucaparib",102% (inactive)
same,viability,"[3]; at 0.0195 µM, OCI-C5x cells, with rucaparib 10 µM, 100% = cells with rucaparib alone",121% (inactive)
same,viability,"[3]; at 0.0195 µM, OCI-C5x cells, without rucaparib",106% (inactive)
same,viability,"[3]; at 0.0195 µM, OCI-P5x cells, with rucaparib 20 µM, 100% = cells with rucaparib alone",98.2% (active)
same,viability,"[3]; at 0.0195 µM, OCI-P5x cells, without rucaparib",95.2% (active)
same,viability,"[3]; at 0.0781 µM, OCI-C5x cells, with rucaparib 10 µM, 100% = cells with rucaparib alone",120% (inactive)
same,viability,"[3]; at 0.0781 µM, OCI-C5x cells, without rucaparib",104% (inactive)
same,viability,"[3]; at 0.0781 µM, OCI-P5x cells, with rucaparib 20 µM, 100% = cells with rucaparib alone",91.6% (active)
same,viability,"[3]; at 0.0781 µM, OCI-P5x cells, without rucaparib",102% (inactive)
same,viability,"[3]; at 0.313 µM, OCI-C5x cells, with rucaparib 10 µM, 100% = cells with rucaparib alone",132% (inactive)
same,viability,"[3]; at 0.313 µM, OCI-C5x cells, without rucaparib",102% (inactive)
same,viability,"[3]; at 0.313 µM, OCI-P5x cells, with rucaparib 20 µM, 100% = cells with rucaparib alone",98.3% (active)
same,viability,"[3]; at 0.313 µM, OCI-P5x cells, without rucaparib",91% (active)
same,viability,"[3]; at 1.25 µM, OCI-C5x cells, with rucaparib 10 µM, 100% = cells with rucaparib alone",111% (inactive)
same,viability,"[3]; at 1.25 µM, OCI-C5x cells, without rucaparib",108% (inactive)
same,viability,"[3]; at 1.25 µM, OCI-P5x cells, with rucaparib 20 µM, 100% = cells with rucaparib alone",90% (active)
same,viability,"[3]; at 1.25 µM, OCI-P5x cells, without rucaparib",87.4% (active)
same,viability,"[3]; at 5 µM, OCI-C5x cells, with rucaparib 10 µM, 100% = cells with rucaparib alone",123% (inactive)
same,viability,"[3]; at 5 µM, OCI-C5x cells, without rucaparib",108% (inactive)
same,viability,"[3]; at 5 µM, OCI-P5x cells, with rucaparib 20 µM, 100% = cells with rucaparib alone",80.7% (active)
same,viability,"[3]; at 5 µM, OCI-P5x cells, without rucaparib",91.4% (active)
same,inhibition,"[4]; at 0.5 µM, stronger effect = higher value",-30.4% (inactive) and -7.42% (inactive)
same,inhibition,"[4]; measured here: combination with BGB IC20, at 0.005 µM",18.7% and -30.5%
same,inhibition,"[4]; measured here: combination with BGB IC40, at 0.005 µM",-17.7% and -33.9%
same,inhibition,[4]; [18],4.58% and -46.4%
same,inhibition,"[4]; measured here: combination with cisplatin, at 0.5 µM, stronger effect = higher value",-30.4% and -24.5%
same,inhibition,"[4]; measured here: combination with cisplatin, at 5 µM, stronger effect = higher value",-24.1% and -57.4%
same,inhibition,"[5]; BGB combo, at 5 µM",-38.7% and -21.7%
same,inhibition,[5]; at 0.5 µM,-18.6% (inactive) and -27.5% (inactive)
same,inhibition,"[5]; cisplatin combo, at 5 µM",-25% and 2.08%
same,inhibition,[5]; [19],-20.1% and -23.6%
same,inhibition,[5]; [20],-10.4% and -15.2%
same,inhibition,"[5]; single agent, at 5 µM",-35.1% and -10.6%
same,inhibition,"[6]; BGB IC20 combo, at 0.005 µM",-43.5% and -1.75%
same,inhibition,"[6]; BGB IC40 combo, at 0.005 µM",-45.8% and -18.7%
same,inhibition,"[6]; BGB IC40 combo, at 0.05 µM",-19.5% and -39.6%
same,inhibition,[6]; at 0.5 µM,-17.4% (inactive) and -39% (inactive)
same,inhibition,"[6]; cisplatin combo, at 0.05 µM",-25.6% and -44.6%
same,inhibition,"[6]; cisplatin combo, at 0.5 µM",-23.4% and -27.8%
same,inhibition,"[6]; cisplatin combo, at 5 µM",-25.3% and -24.6%
same,inhibition,"[6]; measured here: 5 uM single agent, at 5 µM",-15.1% and -18.4%
same,inhibition,[7]; at 0.5 µM,-10.8% (inactive) and -21.8% (inactive)
same,inhibition,[7]; [18],5.8% and -13.2%
same,inhibition,[7]; [21],-30.9% and -32.1%
same,inhibition,[7]; [22],-34.7% and -78.6%
same,inhibition,[8]; at 0.5 µM,-28.2% (inactive) and -8.28% (inactive)
same,inhibition,"[8]; measured here: with BGB IC20, at 0.5 µM",-26.4% and -15.6%
same,inhibition,"[8]; measured here: with BGB IC20, at 5 µM",-37.2% and -23.1%
same,inhibition,"[8]; measured here: with cisplatin IC20, at 0.5 µM",-25.2% and -2.08%
same,inhibition,"[8]; measured here: with cisplatin IC20, at 5 µM",-5% and -37.1%
same,inhibition,"[8]; single agent, at 5 µM",-8.07% and -11.2%
same,inhibition,[9]; at 0.5 µM,-55.3% (inactive) and -67.8% (inactive)
same,inhibition,"[9]; measured here: combination with BGB at IC20, at 0.5 µM",-51.9% and -45%
same,inhibition,"[9]; measured here: combination with cisplatin at IC20, at 0.5 µM",-90.3% and -100%
same,inhibition,[10]; at 0.5 µM,-10.9% (inactive) and -9.85% (inactive)
same,inhibition,"[10]; measured here: combo with BGB at IC20, at 0.5 µM",-9.31% and -21.4%
same,inhibition,"[10]; measured here: combo with cisplatin at IC20, at 0.5 µM",-20.2% and -6.83%
same,inhibition,[11]; at 0.5 µM,-10.2% (inactive) and 3.78% (inactive)
same,inhibition,"[11]; measured here: inhibition with BGB combination, at 0.05 µM",-8.84% and -23.2%
same,inhibition,"[11]; measured here: inhibition with cisplatin combination, at 0.05 µM",-15.9% and -9.39%
same,inhibition,[12]; at 0.5 µM,-15.2% (inactive) and -24.4% (inactive)
same,inhibition,[12]; [21],-24.8% and -30.4%
same,inhibition,[12]; [22],-13.3% and -26.2%
same,inhibition,[13]; at 0.5 µM,4.59% (inactive) and -23.4% (inactive)
same,inhibition,"[13]; measured here: BGB combination, at 0.5 µM",-1.87% and -40.7%
same,inhibition,"[13]; measured here: BGB combination, at 5 µM",2.42% and -13.4%
same,inhibition,"[13]; measured here: cisplatin combination, at 0.5 µM",-2.04% and -27.9%
same,inhibition,"[13]; measured here: cisplatin combination, at 5 µM",-0.972% and -36.3%
same,inhibition,"[14]; BGB combination, concentration series, at 5 µM",-24.7% and -7.53%
same,inhibition,[14]; at 0.5 µM,-10.7% (inactive) and -7.52% (inactive)
same,inhibition,"[14]; cisplatin combination, concentration series, at 5 µM",-27.7% and -31.9%
same,inhibition,[15]; at 0.5 µM,-3.53% (inactive) and 6.53% (inactive)
same,inhibition,"[15]; cisplatin combination, at 0.5 µM",-17.4% and -25.6%
same,inhibition,"[15]; cisplatin combination, at 5 µM",-105% and -12.9%
same,inhibition,"[15]; measured here: BGB IC40 combination 0.05 uM, at 0.05 µM",-13.2% and 18.5%
same,inhibition,"[15]; single agent, at 5 µM",2.42% and -15%
same,inhibition,[16]; at 0.5 µM,-29.1% (inactive) and -18.3% (inactive)
same,inhibition,"[16]; cisplatin combo, at 5 µM",-12.7% and -24.7%
same,inhibition,"[16]; measured here: BGB IC40 combination, at 0.05 µM",9.85% and -28.2%
same,inhibition,[16]; [21],-32.2% and 3.58%
same,inhibition,"[16]; single agent, at 5 µM",-6.99% and -21%
same,inhibition,[17]; at 0.5 µM,-24.4% (inactive) and -51.1% (inactive)
same,inhibition,[17]; [19],-33.5% and -35.5%
same,inhibition,[17]; [20],-21.8% and -61.5%
same,inhibition,"[17]; single agent, at 0.05 µM",-21.6% and -35.7%
same,inhibition,"[17]; single agent, at 5 µM",11.5% and 14.2%

# Source: PubChem BioAssay
